Screening data: PubChem, several laboratories
In the library only some 3.3% were active in any assay of this set; here they are far more common.
HNF4A DNA FP: change in binding of human HNF4A to DNA, primary screen, biochemical, fluorescence polarization, FITC-DNA; activity change, % at 10 µM; Hepatocyte nuclear factor 4-alpha (Homo sapiens), P41235; 1 h; hit rate 0.3% among 360,000; AID 1224865, 2016; in the data active = activity change above about 30%, passing the limit was not always enough
CendR NRP1 mod: modulators of CendR peptide binding to NRP-1, primary screen, biochemical, fluorescence polarization, uHTS; FAM-RPARPAR peptide binding to NRP-1; inhibition, % at 25 µM; hit rate 0.85% among 360,000;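 active = inhibition or corrected inhibition above about 18%, plus a signal ratio from 0.5 to 1.5, limit read from the data, passing the limit was not always enough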
CTSL1 counter: Fasciola hepatica cathepsin L1 inhibitors, primary screen, counter-screen for PFM18AAP inhibitor project, biochemical, QFRET, fluorogenic peptide substrate | recombinant F. hepatica cathepsin L1, Z-Leu-Arg-MCA fluorescence | inhibition, % at 5.96 µM | hit rate 0.49% among 300,000 | AID 1906, 2009;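 active = inhibition above the mean of all tested compounds plus 3 SD, set per screening campaign, cut at about 17% in these data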;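 note: 0% = plate median of test compound wells and 100% = 1 µM Z-Phe-Ala-diazomethylketone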
Rpn11 inh: Rpn11 (PSMD14) deubiquitinase inhibitors, primary screen, biochemical, fluorescence polarization, uHTS; hit rate 0.59% among 360,000; AID 588493, 2011; inhibition, % at 20 µM; human 26S proteasome, Ub4-pepOG fluorescence polarization; 20S core pre-blocked with epoxomicin; 26S proteasome non-ATPase regulatory subunit 14 (Homo sapiens), O00487;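 active = inhibition at 20 µM, scaled to each plate's controls, above about 33%, limit read from the data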
TPT1 inhibitor: Candida albicans TPT1 enzyme inhibitors, primary screen, biochemical, fluorescence polarization; tRNA 2'-phosphotransferase TPT1 (Candida albicans SC5314); recombinant caTPT1, FP RNA substrate dephosphorylation; inhibition, % at 5 µM; hit rate 0.81% among 300,000; AID 1962, 2009;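 active = inhibition above the mean of all tested compounds plus 3 SD, set per screening campaign, cut at about 24% in these data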;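 note: plate controls were DMSO alone for no effect and ferristatin control at 100 nM for full effect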
PHOSPHO1 inh: PubChem AID 1565; recombinant PHOSPHO1, absorbance phosphatase assay; hit rate 1.1% among 290,000; inhibition, % at 13.3 µM; Phosphoethanolamine/phosphocholine phosphatase (Homo sapiens), Q8TCT1; in the data active = inhibition above about 60%
* marks the source's active call; other numbers are inactive results; nt = no result given.

SMILES	HNF4A DNA FP	CendR NRP1 mod	CTSL1 counter	Rpn11 inh	TPT1 inhibitor	PHOSPHO1 inh
CCOC(=O)c1c(NC(=O)Cc2ccccc2)sc2c1CCN(C)C2	-3	-2	2	-2	0	-16
Cc1cccc(NCc2ccccc2O)c1C	5	42*	-4	-5	1	12
COc1ccc(-c2cnc(SCC(=O)Nc3ccc4c(c3)OCO4)n2Cc2ccco2)cc1	2	-4	nt	6	nt	102*
COc1ccc(NC(=O)CSc2nccn2-c2cccc(OC)c2)cc1	-1	-2	0	-1	0	72*
NC(=O)NC(=O)CSc1nc(-c2ccccc2)c(-c2ccccc2)n1CC1CCCO1 (centres undefined)	-1	-8	20*	2	3	3
Cc1cccc2cc(COC(=O)c3cccnc3)c(=O)[nH]c12	-4	-12	-2	-2	-5	78*
CCn1c(SCC(=O)Nc2ccc(Br)cn2)nnc1C1CC1	1	-3	1	0	2	38
CCc1ccccc1OCc1nc2ccc(S(=O)(=O)N3CCOCC3)cc2[nH]1	3	-10	-4	5	-2	29
COc1ccccc1NC(=O)C(C)OC(=O)C1CC(=O)N(Cc2ccco2)C1 (centres undefined)	-2	7	nt	0	nt	nt
Cc1cc(C)n(CC2CC(=O)N(c3cc(Cl)cc(Cl)c3)C2=O)n1 (centres undefined)	-3	-6	0	-3	-2	-1
COc1cc(NC(=O)CSc2nccc(C)n2)c(C)cc1[N+](=O)[O-]	-1	-8	0	11	1	20
CCCCOc1ccc(C(=O)NCC(=O)NC(C)CCc2ccccc2)cc1 (centres undefined)	-3	16	nt	5	nt	25
COC(=O)c1ccc2c(c1)S(=O)(=O)NC(=NCc1ccco1)S2	4	1	-1	6	1	75*
CC(=O)c1ccc(N2C(=O)C3C(C2=O)C(C(=O)c2ccc(Cl)cc2)N2CCCC32)cc1 (centres undefined)	nt	nt	nt	nt	nt	-65
CC1=CC2=NC(=O)/C(=C\c3cc(C)n(-c4cccc(Cl)c4)c3C)C(=N)N2O1	4	-11	-3	-6	0	-5
CCOc1ccc(CC(=O)Nc2ccc(S(=O)(=O)N3CCCC3)cc2)cc1	2	2	-3	10	-1	37
c1ccc(-c2csc3ncnc(N4CCN(Cc5ccc6c(c5)OCO6)CC4)c23)cc1	5	-4	0	2	0	28
CC1(c2ccc(OC(F)F)cc2)NC(=O)N(CC(=O)Nc2ccc(OC(F)F)cc2)C1=O (centres undefined)	-1	18*	2	4	0	45
C=CCSc1nnc2c(n1)OC(c1cccnc1)N(C(C)=O)c1ccccc1-2 (centres undefined)	2	-8	1	1	-5	16
N=c1sccn1CC(=O)Nc1cc(Cl)ccc1Oc1ccccc1	-2	-19	-7	-4	1	69*
COc1ccc(S(=O)(=O)N2CCN(CC(=O)NC3CC3)CC2)cc1	1	18	-2	-3	-2	62*
O=C(CN(C(=O)CNC(=O)c1cccs1)c1cccc(F)c1)NC1CCCC1	-2	-9	0	-1	3	36
CCC1=C(OC(=O)N(CC)CC)N2C(=O)OC(=NCCc3c[nH]c4ccccc34)[C@]2(C)[C@H]2C1=CC[C@H]1C(=O)N(C)C(=O)[C@H]12	-2	19	1	6	-3	26
CC(=O)Nc1cccc(NC(=O)c2cccc(-c3ccc(O)cc3)c2)c1	-1	3	-3	3	-3	11
CCCCNC(=O)OCCNC(=O)Oc1cccc(C)c1	0	9	45*	-4	-1	8
Oc1c(CN2CCc3ccccc3C2)cc(Cl)c2cccnc12	-2	-22	0	39*	-2	30
Cc1cc2cc(CNC(=S)NCc3ccccc3)ccc2n1C	-1	22*	2	11	-1	11
N#Cc1c(-c2ccccc2)cc(-c2ccccc2)[nH]c1=O	2	-5	3	-4	-3	-20
